# According to PubChem BioAssay AID1159580 (chemical genetic matrix, 2015):
# Values joined by “and” are separate entries in the source; they are usually repeats but may differ in a detail not shown here. Identical values can stand only once. Out of some 5,500 compounds screened, about 2,000 (36%) were called active. Roughly 18% stayed inconclusive and do not appear here. The list shows a part of the results. A number with no mark means an inactive call. Cut-off read from the data, not from the text of the source: active = normalized growth mostly below about 0.91 (no sharp cut-off); inconclusive = no clear call, values can overlap the other calls; inactive = mostly above about 0.92.
# Experiment: chemical genetic growth profiling, strain panel (AID 1159580);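 note: tested at 20 µM; growth read once vehicle control cultures reached saturation at 30 °C; 1 = growth at the plate median or of vehicle wells; lower values mean less growth of the strain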
# Conditions: S. cerevisiae deletion strains, growth OD
compound,measurement,setting,value
CO[C@H]1/C=C/O[C@@]2(C)Oc3c(C)c(O)c4c(O)c(c(/C=N/N5CCN(C)CC5)c(O)c4c3C2=O)NC(=O)/C(C)=C\C=C\C(C)[C@H](O)[C@@H](C)[C@@H](O)[C@@H](C)[C@@H](OC(C)=O)[C@@H]1C (some centres not stated),normalized growth,"locus YAL013W, strain DEP1, hits give low values",1
same,normalized growth,"locus YAL021C, strain ccr4, hits give low values",1.01
same,normalized growth,"locus YAL026C, strain drs2, hits give low values",1.02
same,normalized growth,"locus YAL030W, strain snc1, hits give low values",1.02
same,normalized growth,"locus YBL061C, strain skt5, hits give low values",1.03
same,normalized growth,"locus YBR009C, strain hhf1, hits give low values",1.02
same,normalized growth,"locus YBR021W, strain FUR4, hits give low values",0.998
same,normalized growth,"locus YBR023C, strain chs3, hits give low values",1.03
same,normalized growth,"locus YBR171W, strain sec66, hits give low values",1.03
same,normalized growth,"locus YBR229C, strain ROT2, hits give low values",1
same,normalized growth,"locus YBR231C, strain swc5, hits give low values",1.03
same,normalized growth,"locus YBR279W, strain paf1, hits give low values",1
same,normalized growth,"locus YCL011C, strain gbp2, hits give low values",1.02
same,normalized growth,"locus YCL016C, strain dcc1, hits give low values",1.01
same,normalized growth,"locus YCL029C, strain bik1, hits give low values",1.02
same,normalized growth,"locus YCL061C, strain MRC1, hits give low values",1.02
same,normalized growth,"locus YCL069W, strain vba3, hits give low values",1.03
same,normalized growth,"locus YCR088W, strain abp1, hits give low values",1.03
same,normalized growth,"locus YDL005C, strain med2, hits give low values",1.02
same,normalized growth,"locus YDL035C, strain GPR1, hits give low values",0.996
same,normalized growth,"locus YDL040C, strain nat1, hits give low values",1.02
same,normalized growth,"locus YDL074C, strain BRE1, hits give low values",1.04
same,normalized growth,"locus YDL101C, strain DUN1, hits give low values",1.03
same,normalized growth,"locus YDL185W, strain tfp1, hits give low values",1.01
same,normalized growth,"locus YDL192W, strain arf1, hits give low values",1.02
same,normalized growth,"locus YDR001C, strain nth1, hits give low values",1.02
same,normalized growth,"locus YDR069C, strain doa4, hits give low values",1.01
same,normalized growth,"locus YDR101C, strain arx1, hits give low values",1.01
same,normalized growth,"locus YDR137W, strain rgp1, hits give low values",0.803 (active)
same,normalized growth,"locus YDR159W, strain sac3, hits give low values",1.03
same,normalized growth,"locus YDR162C, strain NBP2, hits give low values",1.01
same,normalized growth,"locus YDR195W, strain ref2",1.09
same,normalized growth,"locus YDR297W, strain sur2, hits give low values",1.01
same,normalized growth,"locus YDR318W, strain mcm21, hits give low values",1.01
same,normalized growth,"locus YDR334W, strain swr1, hits give low values",1.02
same,normalized growth,"locus YDR335W, strain msn5, hits give low values",1.03
same,normalized growth,"locus YDR388W, hits give low values",1.02
same,normalized growth,"locus YDR392W, strain spt3, hits give low values",0.957
same,normalized growth,"locus YDR502C, strain sam2, hits give low values",1.01
same,normalized growth,"locus YEL003W, strain gim4, hits give low values",0.995
same,normalized growth,"locus YEL037C, strain rad23, hits give low values",1.02
same,normalized growth,"locus YEL061C, strain CIN8 (second series), hits give low values",1.02
same,normalized growth,"locus YEL061C, strain CIN8, hits give low values",1.01
same,normalized growth,"locus YER015W, strain faa2, hits give low values",1.03
same,normalized growth,"locus YER016W, strain bim1, hits give low values",1.02
same,normalized growth,"locus YER110C, hits give low values",1.03
same,normalized growth,"locus YER111C, strain swi4, hits give low values",1.03
same,normalized growth,"locus YER155C, strain BEM2 (second series), hits give low values",1.02
same,normalized growth,"locus YER155C, strain BEM2, hits give low values",1
same,normalized growth,"locus YER167W, strain BCK2, hits give low values",0.996
same,normalized growth,"locus YFR010W, strain ubp6, hits give low values",1.02
same,normalized growth,"locus YGL078C, strain dbp3, hits give low values",1.01
same,normalized growth,"locus YGL086W, strain mad1, hits give low values",1.02
same,normalized growth,"locus YGL167C, strain pmr1, hits give low values",1.02
same,normalized growth,"locus YGL173C, strain kem1, hits give low values",1.03
same,normalized growth,"locus YGL227W, strain vid30, hits give low values",1.04
same,normalized growth,"locus YGL240W, strain doc1, hits give low values",1.03
same,normalized growth,"locus YGL248W, strain PDE1, hits give low values",1.03
same,normalized growth,"locus YGL253W, strain hxk2, hits give low values",1.02
same,normalized growth,"locus YGR135W, strain pre9, hits give low values",1.02
same,normalized growth,"locus YGR252W, strain gcn5, hits give low values",1
same,normalized growth,"locus YHR013C, strain ard1, hits give low values",1.05
same,normalized growth,"locus YHR027C, strain rpn1, hits give low values",1.02
same,normalized growth,"locus YHR030C, strain SLT2, hits give low values",1.01 and 1.08
same,normalized growth,"locus YHR079C, strain IRE1 (second series), hits give low values",1.02
same,normalized growth,"locus YHR079C, strain IRE1, hits give low values",1.05
same,normalized growth,"locus YHR094C, strain hxt1, hits give low values",1.01
same,normalized growth,"locus YHR129C, strain ARP1, hits give low values",1.01
same,normalized growth,"locus YHR142W, strain chs7, hits give low values",1.06
same,normalized growth,"locus YHR200W, strain rpn10, hits give low values",1.02
same,normalized growth,"locus YIL066C, strain RNR3, hits give low values",1.01
same,normalized growth,"locus YIL073C, strain SPO22, hits give low values",1.04
same,normalized growth,"locus YIL125W, strain kgd1, hits give low values",1.03
same,normalized growth,"locus YIR030C, strain dcg1, hits give low values",1.02
same,normalized growth,"locus YJL092W, strain hpr5, hits give low values",1.02
same,normalized growth,"locus YJL095W, strain BCK1 (second series), hits give low values",1.02
same,normalized growth,"locus YJL095W, strain BCK1, hits give low values",1.04 and 1.03
same,normalized growth,"locus YJL115W, strain asf1, hits give low values",1.01
same,normalized growth,"locus YJL129C, strain trk1, hits give low values",1
same,normalized growth,"locus YJL134W, strain LCB3, hits give low values",1.01
same,normalized growth,"locus YJL154C, strain vps35, hits give low values",1.04
same,normalized growth,"locus YJL164C, strain tpk1, hits give low values",1.03
same,normalized growth,"locus YJL166W, strain qcr8, hits give low values",1.02
same,normalized growth,"locus YJL168C, strain set2, hits give low values",1.02
same,normalized growth,"locus YJL187C, strain SWE1 (second series), hits give low values",1.03
same,normalized growth,"locus YJL187C, strain SWE1, hits give low values",1.02
same,normalized growth,"locus YJR043C, strain POL32, hits give low values",0.998
same,normalized growth,"locus YJR066W, strain TOR1, hits give low values",1
same,normalized growth,"locus YKL009W, strain mrt4, hits give low values",1.02
same,normalized growth,"locus YKL068W, hits give low values",1.01
same,normalized growth,"locus YKL085W, strain MDH1 (second series), hits give low values",1.01
same,normalized growth,"locus YKL085W, strain MDH1, hits give low values",1.01
same,normalized growth,"locus YKL160W, strain elf1, hits give low values",1.02
same,normalized growth,"locus YKR001C, strain vps1, hits give low values",1.02
same,normalized growth,"locus YKR026C, strain gcn3, hits give low values",1.03
same,normalized growth,"locus YKR091W, strain srl3, hits give low values",1.02
same,normalized growth,"locus YLL001W, strain dnm1, hits give low values",1.02
same,normalized growth,"locus YLL026W, hits give low values",1.01
same,normalized growth,"locus YLL041C, strain sdh2, hits give low values",1.02
same,normalized growth,"locus YLR027C, strain aat2, hits give low values",1.02
same,normalized growth,"locus YLR039C, strain RIC1, hits give low values",1.02
same,normalized growth,"locus YLR058C, strain SHM2, hits give low values",1.02
same,normalized growth,"locus YLR102C, strain apc9, hits give low values",1.02
same,normalized growth,"locus YLR113W, strain HOG1, hits give low values",1.05
same,normalized growth,"locus YLR221C, strain rsa3, hits give low values",1
same,normalized growth,"locus YLR258W, strain gsy2, hits give low values",1.02
same,normalized growth,"locus YLR262C, strain YPT6 (second series), hits give low values",0.982
same,normalized growth,"locus YLR262C, strain YPT6, hits give low values",1.05
same,normalized growth,"locus YLR268W, strain sec22, hits give low values",1.03
same,normalized growth,"locus YLR320W, strain mms22, hits give low values",1.01
same,normalized growth,"locus YLR330W, strain CHS5, hits give low values",1.01
same,normalized growth,"locus YLR342W, strain FKS1 (second series), hits give low values",0.98
same,normalized growth,"locus YLR342W, strain FKS1, hits give low values",1.02
same,normalized growth,"locus YLR357W, strain rsc2, hits give low values",1.03
same,normalized growth,"locus YLR370C, strain arc18, hits give low values",1.02
same,normalized growth,"locus YLR371W, strain rom2, hits give low values",1.02
same,normalized growth,"locus YLR384C, strain iki3, hits give low values",1.02
same,normalized growth,"locus YLR418C, strain cdc73, hits give low values",1.02
same,normalized growth,"locus YML016C, strain PPZ1, hits give low values",1.01
same,normalized growth,"locus YML032C, strain rad52, hits give low values",1.02
same,normalized growth,"locus YML120C, strain ndi1, hits give low values",1.01
same,normalized growth,"locus YML124C, strain tub3, hits give low values",1.03
same,normalized growth,"locus YMR058W, strain fet3, hits give low values",1.03
same,normalized growth,"locus YMR078C, strain ctf18, hits give low values",1.02
same,normalized growth,"locus YMR125W, strain sto1, hits give low values",1.04
same,normalized growth,"locus YMR129W, hits give low values",1.02
same,normalized growth,"locus YMR205C, strain PFK2, hits give low values",1.01
same,normalized growth,"locus YMR223W, strain ubp8, hits give low values",1.02
same,normalized growth,"locus YMR231W, strain pep5, hits give low values",1.02
same,normalized growth,"locus YMR307W, strain GAS1, hits give low values",0.927
same,normalized growth,"locus YNL067W, strain RPL9B, hits give low values",1.04
same,normalized growth,"locus YNL071W, strain lat1, hits give low values",1.02
same,normalized growth,"locus YNL153C, strain GIM3, hits give low values",1.02
same,normalized growth,"locus YNL183C, strain NPR1, hits give low values",1.01
same,normalized growth,"locus YNL209W, strain ssb2, hits give low values",1.02
same,normalized growth,"locus YNL233W, strain BNI4, hits give low values",1.02
same,normalized growth,"locus YNL248C, strain rpa49, hits give low values",1.02
same,normalized growth,"locus YNL250W, strain rad50, hits give low values",1.01
same,normalized growth,"locus YNL271C, strain bni1, hits give low values",1.02
same,normalized growth,"locus YNL298W, strain CLA4, hits give low values",1.03
same,normalized growth,"locus YNL307C, strain MCK1, hits give low values",1.02
same,normalized growth,"locus YNL322C, strain KRE1 (second series), hits give low values",1.01
same,normalized growth,"locus YNR049C, strain mso1, hits give low values",1.03
same,normalized growth,"locus YNR052C, strain pop2, hits give low values",1.02
same,normalized growth,"locus YOL006C, strain TOP1, hits give low values",1.11
same,normalized growth,"locus YOL012C, strain htz1",1.35
same,normalized growth,"locus YOL147C, strain pex11, hits give low values",1.02
same,normalized growth,"locus YOR001W, strain rrp6, hits give low values",1.01
same,normalized growth,"locus YOR061W, strain CKA2, hits give low values",1.01
same,normalized growth,"locus YOR069W, strain VPS5, hits give low values",1.01
same,normalized growth,"locus YOR070C, strain gyp1, hits give low values",1.03
same,normalized growth,"locus YOR080W, strain dia2, hits give low values",1.03
same,normalized growth,"locus YOR083W, strain WHI5, hits give low values",1.02
same,normalized growth,"locus YOR106W, strain vam3, hits give low values",1.03
same,normalized growth,"locus YOR136W, strain idh2, hits give low values",1.02
same,normalized growth,"locus YOR144C, strain elg1, hits give low values",1.02
same,normalized growth,"locus YOR184W, strain ser1, hits give low values",1.02
same,normalized growth,"locus YOR231W, strain MKK1, hits give low values",1.02
same,normalized growth,"locus YOR265W, strain rbl2, hits give low values",1.04
same,normalized growth,"locus YOR270C, strain vph1, hits give low values",0.999
same,normalized growth,"locus YOR290C, strain snf2, hits give low values",1.01
same,normalized growth,"locus YOR316C, strain cot1, hits give low values",1.01
same,normalized growth,"locus YPL051W, strain arl3, hits give low values",1.03
same,normalized growth,"locus YPL078C, strain atp4, hits give low values",1.01
same,normalized growth,"locus YPL106C, strain sse1, hits give low values",1
same,normalized growth,"locus YPL240C, strain hsp82, hits give low values",1.02
same,normalized growth,"locus YPL256C, strain CLN2, hits give low values",1.06
same,normalized growth,"locus YPR119W, strain clb2, hits give low values",1.02
same,normalized growth,"locus YPR141C, strain kar3, hits give low values",1.02
same,normalized growth,"locus YPR163C, strain tif3, hits give low values",1.01
same,normalized growth,"locus YPR167C, strain met16, hits give low values",1.03
same,normalized growth,"strain wtn01, hits give low values",1
